A short description of assay [1]: qHTS for small molecule inhibitors of Yes1 kinase: Counter Assay (AID 686950).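 Further: no kinase present so only ADP-Glo detection of a fixed ADP amount is tested; luminescence from ADP-Glo reporting ADP in a fixed ATP and ADP mixture; 0% = DMSO wells with ATP plus ADP and -100% = ATP-only wells without ADP.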 Put shortly: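 Measuring interference with ADP-Glo, the assay ran 60 min at room temperature on an ATP/ADP mix lacking enzyme. Values were normalized to ATP-plus-ADP (maximum) and ATP-only (minimum) DMSO controls.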
The nature of assay [2]: qHTS Assay for Identifying Gametocytocidal Compounds (AID 743244). Further: potency means the concentration at half of the fitted maximal effect.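 On max response: on the % scale 0 is the no-effect control and ±100 the full control effect; actives lower the fluorescent signal which means gametocytes are killed.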 As to conditions: P. falciparum 3D7 stage III-V gametocytes, alamarBlue, 72 h; max response: stronger effect = lower value. Put shortly: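 Fluorescence at Ex 525/Em 598 nm, recorded 24 h after alamarBlue addition, reports residual metabolic activity of 3D7 gametocytes (stages III–V) following 72 h compound exposure at 37 °C, 5% CO2.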
A general note: In qHTS, concentration-response curves come from the screen itself.

The nature of assay [3]: qHTS profiling for inhibitors of Plasmodium falciparum (3D7) proliferation (AID 743322; call rule not given here;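 further: infected erythrocytes exposed to compound for 72 h before lysis; 100% = DMSO vehicle wells and 0% = 0.29 µM artemisinin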). Particulars: P. falciparum 3D7 proliferation, at 28.7 µM (top of the series). The gist of the method: (§1)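 Parasite DNA was quantified by SYBR Green I fluorescence (ex 485, em 535 nm) after overnight lysis in saponin/Triton buffer at room temperature. Cultures at 0.3% parasitemia and 2.5% hematocrit were first exposed to compound for 72 h at 37 C; signals were normalised to artemisinin (0.29 uM) and vehicle wells.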

Assay [4] is described as follows: qHTS profiling for inhibitors of Plasmodium falciparum (DD2) proliferation (AID 743323; call rule not given here). As to conditions: at 28.7 µM (top of the series), lower = more inhibition. The gist of the method:
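P. falciparum Dd2-infected erythrocytes (0.3% parasitemia, 2.5% hematocrit) exposed 72 h at 37 C, 5% CO2. Lysis with SYBR Green, overnight at room temperature, fluorescence 485/535 nm; normalized to 0.29 uM artemisinin and DMSO.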

The nature of assay [5]: qHTS profiling for inhibitors of Plasmodium falciparum (HB3) proliferation (AID 743324).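 Further: 100% = DMSO vehicle wells and 0% = artemisinin-treated control wells.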 Particulars: Plasmodium falciparum HB3 blood-stage proliferation; at 28.7 µM (top of the series). The gist of the method: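 SYBR Green fluorescence (485 ex/535 em) of lysed cultures, incubated overnight at room temperature in the dark, quantifies parasite DNA. Infected erythrocytes at 0.3% parasitemia and 2.5% hematocrit were exposed 72 h; values normalized to DMSO and 0.29 uM artemisinin controls.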

The nature of assay [6]: qHTS profiling of the MIPE4 collection as inhibitors of Plasmodium falciparum (3D7) proliferation (AID 743344; call rule not given here;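 further: scaled between DMSO vehicle wells and 0.29 µM artemisinin as full inhibition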). Particulars: P. falciparum 3D7 in erythrocytes, SYBR Green DNA fluorescence, 72 h; at 28.5 µM (top of the series) unless noted. Put shortly: as §1
Assay [7] can be described thus: qHTS profiling of the MIPE4 collection as inhibitors of Plasmodium falciparum (DD2) proliferation (AID 743345; call rule not given here). Particulars: P. falciparum Dd2 in erythrocytes, SYBR Green DNA, 72 h; at 28.5 µM (top of the series) unless noted. Put shortly:
as §1

A short description of assay [8]: qHTS profiling of the MIPE4 collection as inhibitors of Plasmodium falciparum (DD2) proliferation (Rep 2) (AID 743346; call rule not given here). Particulars: P. falciparum Dd2 in erythrocytes, SYBR Green DNA, 72 h; at 28.5 µM (top of the series) unless noted. The gist of the method:
as §1

In assay [9] the target is Arylsulfatase A (Homo sapiens) (UniProt P15289). As to the kind of experiment: qHTS screen for enhancers of Arylsulfatase A (ASA1): LOPAC Validation Assay (AID 720538). Put shortly:
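SV40-transformed fibroblasts from an MLD patient (ASA-I179S) were treated with compound for 48 h at 37 C. They were then lysed with 0.5 mM pNCS substrate (final) for 14 h at room temperature and stopped with NaOH; signal read by fluorescence (Ex 525/Em 598 nm), with increase denoting enhanced activity.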

Assay [10] is described as follows: qHTS for compounds that reverse cellular toxicity of Amyloid beta (A-beta) peptide in yeast: LOPAC Validation Assay (AID 720559).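 Further: plate controls were DMSO for no effect and equimolar ferric chloride plus clioquinol rescue for full effect.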 Put shortly: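 Yeast expressing toxic A-beta grown with pinned compounds at 30 C for 48 hr. Growth measured as absorbance at 600 nm; data normalized to DMSO and to an equimolar FeCl3/clioquinol mixture as positive control.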
A short description of assay [11]: qHTS for Activators of Parkin Expression: LOPAC Validation Assay (NLuc Reporter) (AID 720572;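 further: 0% = DMSO and 100% = positive control compound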). The gist of the method: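 Cells harboring the Parkin-promoter coincidence reporter were treated for 24 h at seven concentrations. NLuc output was measured sequentially after the FLuc channel and scaled between DMSO and positive control values.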
Assay [12] is described as follows: qHTS assay for small molecule agonists of the antioxidant response element (ARE) signaling pathway measured by Nrf2-dependant transcriptional activity (AID 720636; active means well fitted curve in the direction sought with a large enough effect in the repeat runs; an effect the other way counts as inactive or inconclusive;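 further: HepG2 cells with an ARE-driven luciferase reporter; % of control where 0% means no effect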). The gist of the method: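 Nrf2-dependent transcription is measured in ARE-luc HepG2 cells: compound is applied for 16 hr at 37 C after a 6 hr attachment period, and luciferase activity is quantified by luminescence using ONE-Glo.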

Assay [13] is described as follows: qHTS assay for small molecule agonists of the antioxidant response element (ARE) signaling pathway measured by Nrf2-dependant transcriptional activity - cell viability counter screen (AID 720653; active means well fitted curve in the direction sought with a large enough effect in the repeat runs; an effect the other way counts as inactive or inconclusive; further: on the % scale 0 is the no-effect control and ±100 the full control effect). Particulars: ARE-bla HepG2 viability, CellTiter-Glo ATP luminescence, 16 h; max response: stronger effect = lower value. The gist of the method:
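ARE-bla HepG2 cells (2,000/well) rested 5 hrs at 37C/5% CO2, then exposed to compounds in DMSO for 16 hrs. Viability was read in the same wells as intracellular ATP by luminescence, 30 min at room temperature after reagent addition.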

Assay [14] addresses T1, Hexokinase-4 (Homo sapiens) + Glucokinase regulatory protein (Homo sapiens) (UniProt P35557+Q14397). Nature of the assay: qHTS assay for inhibitors of recombinant human GCK-GKRP interaction: Diaphorase-coupled assay (AID 743205). The gist of the method: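 Compounds pre-incubated 20 min with substrate, then 10 nM GST-GCK with 10 nM FLAG-GKRP added. GCK activity coupled via G6PDH and diaphorase to resorufin (5 mM glucose, 0.4 mM ATP, 0.15 mM NADP+, pH 7.6), read kinetically over 30 minutes at Ex 525/Em 590 nm.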

Assay [15] concerns the target T1, Hexokinase-4 (Homo sapiens) + Glucokinase regulatory protein (Homo sapiens). As to the kind of experiment: qHTS assay for inhibitors of recombinant human GCK-GKRP interaction: ADP-Glo assay (AID 743206).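 Further: plate controls were DMSO plus enzyme for no effect and no enzyme for full effect.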 The gist of the method: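 Pin-transferred compounds meet a 15 nM GST-GCK/15 nM FLAG-GKRP/2 uM S6P mix (dispense concentrations). ATP is then added to 0.4 mM final with 5 mM glucose, and the reaction runs 60 min at room temperature. ADP is quantified luminescently.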

For assay [16] the target is unchanged. As to the kind of experiment: qHTS assay for inhibitors of recombinant human GCK-GKRP interaction: HTRF assay (AID 743207).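 Further: 0% = DMSO with GCK present and -100% = DMSO wells lacking GCK.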 Put shortly:
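HTRF binding of 5 nM GST-GCK and 5 nM FLAG-GKRP with 2 uM S6P in pH 7.1 Hepes buffer (MgCl2, KCl, DTT, Tween 20, BSA). Anti-FLAG XL665 and anti-GST donor added, 60 min at room temperature; 665/615 nm read, normalized to with- and without-GCK controls.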

Assay [17] in a line: qHTS assay for cell viability of the p53RE-bla HCT-116 cell line (AID 743292). Further: on the % scale 0 is the no-effect control and ±100 the full control effect; nearly all actives have a fitted effect of over 55% in size. The gist of the method: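 ATP-based luminescence, 16 h compound exposure at 37 C, p53RE-bla HCT-116 cells at 4,000/well.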
Assay [18] in a line: qHTS for Activators of Parkin Expression: LOPAC Validation Assay (FLuc Reporter) (AID 720573;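 further: 0% = DMSO and 100% = positive control compounds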). Put shortly: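 Neuronal cell line stably expressing FLuc/NLuc coincidence reporter under the Parkin promoter, 1,500 cells/well, dosed 24 h after seeding in 7-point series for 24 h at 37 C. FLuc luminescence read; normalized to DMSO and positive control (100%).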
Assay [19] can be described thus: qHTS assay for small molecule antagonists of the retinoid-related orphan receptor gamma (ROR-gamma) signaling pathway - cell viability counter screen (AID 720652; active means well fitted curve in the direction sought with a large enough effect in the repeat runs; an effect the other way counts as inactive or inconclusive;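 further: CHO reporter cells with doxycycline-induced ROR-gamma expression; compound exposure lasted 16 hr before ATP read; on the % scale 0 is the no-effect control and ±100 the full control effect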). The gist of the method: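 Steps: seed CHO cells bearing TET-inducible ROR and ROR response element-luciferase; rest 5 hr at 37 C; add compound, then doxycycline; incubate 16 hr; add CellTiter-Glo and read luminescence as ATP-based viability.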

Assay [20] can be described thus: qHTS assay for cell viability of HEK293 cells (AID 743288). Further: on the % scale 0 is the no-effect control and ±100 the full control effect; nearly all actives have a fitted effect of over 50% in size. As to conditions: ATP luminescence (CellTiter-Glo), 18 h; max response: stronger effect = lower value. The gist of the method: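 Steps: plate 2,000 parental HEK293 cells per well; incubate ≥5 h, 37 C; add compounds in DMSO; incubate 18 h, 37 C; add CellTiter-Glo; wait 30 min at room temperature; read luminescence.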

Structures are written as SMILES. “And” between values parts separate entries of the source, which are not always exact repeats. Equal entries are not always repeated. Records with an inconclusive call do not appear. The source made the active and inactive calls. Unless noted, the call rests on the fitted dose curve; in most records, active means well fitted curve in the direction sought with a large enough effect; inconclusive means small, poorly fitted or top-dose-only effect, or another doubt; inactive means no such curve, though single readings can be large; an effect the other way counts as inactive or inconclusive.

Sequence of Arylsulfatase A (Homo sapiens) (P15289 whole entry, looked up): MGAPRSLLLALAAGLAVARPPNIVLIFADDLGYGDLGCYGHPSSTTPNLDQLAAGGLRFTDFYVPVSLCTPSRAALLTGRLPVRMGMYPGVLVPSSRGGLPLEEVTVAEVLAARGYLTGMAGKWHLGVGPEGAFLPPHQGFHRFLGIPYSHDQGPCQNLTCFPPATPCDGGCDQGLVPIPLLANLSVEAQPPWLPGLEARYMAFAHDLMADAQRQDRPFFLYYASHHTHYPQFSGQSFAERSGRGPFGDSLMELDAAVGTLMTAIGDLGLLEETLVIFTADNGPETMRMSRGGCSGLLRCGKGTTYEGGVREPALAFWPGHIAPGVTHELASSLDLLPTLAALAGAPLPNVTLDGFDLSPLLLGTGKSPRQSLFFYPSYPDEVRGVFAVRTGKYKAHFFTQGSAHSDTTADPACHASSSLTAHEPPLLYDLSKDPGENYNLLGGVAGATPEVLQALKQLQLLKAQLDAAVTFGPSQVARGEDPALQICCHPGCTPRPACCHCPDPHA
T1 sequence (P35557 whole entry, looked up): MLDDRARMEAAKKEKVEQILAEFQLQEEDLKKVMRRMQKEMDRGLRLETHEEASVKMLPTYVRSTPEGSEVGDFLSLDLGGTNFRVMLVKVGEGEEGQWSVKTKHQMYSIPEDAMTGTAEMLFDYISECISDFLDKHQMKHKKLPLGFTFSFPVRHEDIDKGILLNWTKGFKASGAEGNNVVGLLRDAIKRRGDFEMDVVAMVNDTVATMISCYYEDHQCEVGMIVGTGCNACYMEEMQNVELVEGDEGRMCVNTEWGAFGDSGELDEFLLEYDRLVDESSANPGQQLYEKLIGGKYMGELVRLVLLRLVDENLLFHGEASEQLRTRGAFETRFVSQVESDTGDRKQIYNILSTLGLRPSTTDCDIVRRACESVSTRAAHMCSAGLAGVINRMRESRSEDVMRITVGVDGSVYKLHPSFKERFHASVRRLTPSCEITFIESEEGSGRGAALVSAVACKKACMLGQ
T1 sequence (Q14397 whole entry, looked up): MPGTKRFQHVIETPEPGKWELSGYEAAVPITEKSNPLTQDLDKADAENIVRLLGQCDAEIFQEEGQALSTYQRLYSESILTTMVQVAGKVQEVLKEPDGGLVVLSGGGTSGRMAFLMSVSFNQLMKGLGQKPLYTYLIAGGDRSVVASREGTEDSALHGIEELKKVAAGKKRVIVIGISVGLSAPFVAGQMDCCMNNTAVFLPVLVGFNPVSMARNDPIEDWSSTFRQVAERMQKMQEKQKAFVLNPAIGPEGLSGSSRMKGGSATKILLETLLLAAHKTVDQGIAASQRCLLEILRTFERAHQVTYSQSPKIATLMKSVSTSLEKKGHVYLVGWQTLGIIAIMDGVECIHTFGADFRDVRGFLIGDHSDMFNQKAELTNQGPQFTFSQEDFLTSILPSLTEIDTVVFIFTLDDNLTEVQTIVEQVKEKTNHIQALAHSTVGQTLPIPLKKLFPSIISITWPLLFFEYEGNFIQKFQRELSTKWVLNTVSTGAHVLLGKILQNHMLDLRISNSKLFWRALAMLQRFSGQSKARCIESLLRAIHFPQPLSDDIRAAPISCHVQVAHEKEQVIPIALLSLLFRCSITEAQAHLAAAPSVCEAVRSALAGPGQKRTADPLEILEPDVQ

Take `CN(C)C(=N)N=C(N)N`: the molecule was called inactive in assay [1]. The max response in [2] was 1.21% (inactive) and -1.21% (inactive). Besides, the remaining parasite growth % (stronger effect = lower value) in [3] is 104%. Moreover, the activity, percent of control in assay [4] came to 125%. The remaining proliferation (% of control), lower = more inhibition in [5] worked out at 102%. In [6], this molecule showed a parasite growth, % of DMSO control of 97.5%. Moreover, the parasite growth remaining, % of DMSO control (lower = more inhibition) in assay [7] stood at 99.4%. In assay [8], the parasite growth, % of control (lower = inhibition) was 85.6%.

In the case of `CC#C[C@]1(O)CC[C@H]2[C@@H]3CCC4=CC(=O)CCC4=C3[C@@H](c3ccc(N(C)C)cc3)C[C@@]21C`, the Potency result in assay [9], in assay [14], in assay [15], in assay [16] and in assay [17] was “inactive” each time. Also, the call in assay [10], in assay [11] and in [12] was inactive. The max response in assay [13] is -29.2% (inactive). The parasite growth, % of DMSO control in assay [6] came out at 7.43%. The parasite growth remaining, % of DMSO control (lower = more inhibition) in assay [7] worked out at 45.8%. The parasite growth, % of control (lower = inhibition) in assay [8] amounted to 11.9%.

As to `COc1ccc(CCN(C)CCCC(C#N)(c2ccc(OC)c(OC)c2)C(C)C)cc1OC` (stereo not drawn), the molecule was called inactive in assay [1], in [11] and in assay [12]. The Potency result in assay [18], in assay [19], in [14], in assay [15], in assay [16] and in assay [17] was “inactive” each time. Moreover, the max response was -18% (inactive) in [13] and 0.749% (inactive) in [20].

`NC(CO)C(=O)NNCc1ccc(O)c(O)c1O` (stereo not drawn): the Potency result in [9], in [18], in assay [14], in assay [15] and in assay [16] was “inactive” in each case. Further, the outcome in assay [10] and in assay [11] was inactive. Besides, the max response in assay [2] is 0.751% (inactive). For the same molecule, the parasite growth, % of DMSO control in assay [6] was found to be 84.1%. For the same molecule, the parasite growth remaining, % of DMSO control (lower = more inhibition) in assay [7] was determined as 125%. The parasite growth, % of control (lower = inhibition) in assay [8] was found to be 89.1%.

Take `Fc1ccc([C@@H]2CCNC[C@H]2COc2ccc3c(c2)OCO3)cc1`: the Potency entry in assay [9], in assay [18], in [14], in [15] and in assay [16] was “inactive” throughout. Besides, the molecule was classed as inactive in assay [10] and in assay [11]. For the same molecule, the Potency in [2] was 12.6 µM (active) and 1.12 µM (active). Besides, the parasite growth, % of DMSO control in assay [6] worked out at 35.7%. Also, the parasite growth remaining, % of DMSO control (lower = more inhibition) in assay [7] was 39.5%. In addition, in [8], the parasite growth, % of control (lower = inhibition) worked out at 34.6%.

With `CN(C)CCC=C1c2ccccc2C=Cc2ccccc21`, the Potency entry in assay [9], in assay [14], in assay [15] and in [16] was “inactive” each time. In addition, the outcome in [10] and in [11] was inactive. Also, in assay [2], the Potency is 10 µM (active). For the same molecule, the parasite growth, % of DMSO control in assay [6] is 58.1%. In assay [7], the parasite growth remaining, % of DMSO control (lower = more inhibition) stood at 62.8%. For the same molecule, the parasite growth, % of control (lower = inhibition) in assay [8] is 42.4%.

`CCOC(=O)C(C)(C)Oc1ccc(Cl)cc1`: the Potency result in [9], in [14], in assay [15], in assay [16] and in assay [17] was “inactive” each time. The call in assay [10], in [11] and in assay [12] was inactive. Besides, the max response in assay [13] is -4.42% (inactive); in assay [2] it was 9.62% (inactive) and 0.495% (inactive); in assay [20], -5.02% (inactive). Besides, the parasite growth, % of DMSO control in assay [6] is 92.7%. For the same molecule, the parasite growth remaining, % of DMSO control (lower = more inhibition) in assay [7] was 103%. For the same molecule, the parasite growth, % of control (lower = inhibition) in assay [8] was 78%.

Consider `NC(=O)NO`, for which the Potency entry in assay [9], in assay [18], in assay [14], in [15] and in assay [16] was “inactive” each time. Besides, the molecule was called inactive in assay [10] and in [11]. Besides, in assay [2], the max response is -4.54% (inactive) and 19.4% (inactive). Moreover, the parasite growth, % of DMSO control in assay [6] came out at 93.9%. In addition, in [7], the parasite growth remaining, % of DMSO control (lower = more inhibition) came out at 97.5%. Besides, in [8], the parasite growth, % of control (lower = inhibition) came to 95.5%.

Values taken from PubChem BioAssay (NCATS).
